Experimental data published in ChEMBL document CHEMBL1961873, “Compounds: GSK PKIS; Assays: Nanosyn kinase panel” (2012).

Assays:
[1] = target: Sphingosine kinase 1 (Homo sapiens) (UniProt Q9NYA1); details: at 1 µM;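 further: mean SPHK1 inhibition value reported from the GSK PKIS kinase panel screen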
[2] = target: T1, Sphingosine kinase 2 (Homo sapiens) (UniProt Q9NRA0); details: at 0.1 µM
T1 sequence (whole entry): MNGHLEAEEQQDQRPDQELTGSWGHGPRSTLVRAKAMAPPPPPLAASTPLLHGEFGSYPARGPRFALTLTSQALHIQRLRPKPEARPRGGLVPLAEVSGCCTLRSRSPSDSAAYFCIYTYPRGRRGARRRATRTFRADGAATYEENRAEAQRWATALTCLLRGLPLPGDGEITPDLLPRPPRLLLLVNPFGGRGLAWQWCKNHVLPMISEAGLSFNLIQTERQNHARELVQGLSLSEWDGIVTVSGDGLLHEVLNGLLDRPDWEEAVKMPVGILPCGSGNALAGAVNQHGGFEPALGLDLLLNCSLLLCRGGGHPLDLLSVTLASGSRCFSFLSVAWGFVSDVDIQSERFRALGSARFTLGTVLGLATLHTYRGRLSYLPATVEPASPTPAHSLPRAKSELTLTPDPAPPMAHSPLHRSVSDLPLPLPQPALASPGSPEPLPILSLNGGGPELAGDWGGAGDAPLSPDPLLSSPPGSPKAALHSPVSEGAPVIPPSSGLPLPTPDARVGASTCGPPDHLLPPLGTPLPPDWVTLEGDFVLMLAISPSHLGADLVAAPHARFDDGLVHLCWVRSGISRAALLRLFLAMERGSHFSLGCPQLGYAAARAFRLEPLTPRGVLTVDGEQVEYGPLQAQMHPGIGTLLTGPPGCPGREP

[3] = target: T1, Sphingosine kinase 2 (Homo sapiens); details: at 1 µM
[4] = target: Casein kinase II subunit alpha (Homo sapiens) (UniProt P68400); details: at 0.1 µM
Chain of Casein kinase II subunit alpha (Homo sapiens) (P68400 whole entry, looked up): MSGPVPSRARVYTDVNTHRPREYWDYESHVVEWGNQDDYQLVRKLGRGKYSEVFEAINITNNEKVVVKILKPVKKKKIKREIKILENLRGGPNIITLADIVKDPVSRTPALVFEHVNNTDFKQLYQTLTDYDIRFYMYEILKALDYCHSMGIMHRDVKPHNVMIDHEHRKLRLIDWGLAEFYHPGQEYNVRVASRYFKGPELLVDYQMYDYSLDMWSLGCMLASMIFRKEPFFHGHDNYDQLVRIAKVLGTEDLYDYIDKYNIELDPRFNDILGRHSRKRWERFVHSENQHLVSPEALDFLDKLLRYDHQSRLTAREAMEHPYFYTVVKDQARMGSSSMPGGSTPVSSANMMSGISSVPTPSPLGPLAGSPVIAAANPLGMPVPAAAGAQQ

[5] = target: Casein kinase II subunit alpha (Homo sapiens) (UniProt P68400); details: at 1 µM
[6] = target: T2, Inhibitor of nuclear factor kappa-B kinase subunit alpha (Homo sapiens) (UniProt O15111); details: at 0.1 µM
T2 sequence (whole entry): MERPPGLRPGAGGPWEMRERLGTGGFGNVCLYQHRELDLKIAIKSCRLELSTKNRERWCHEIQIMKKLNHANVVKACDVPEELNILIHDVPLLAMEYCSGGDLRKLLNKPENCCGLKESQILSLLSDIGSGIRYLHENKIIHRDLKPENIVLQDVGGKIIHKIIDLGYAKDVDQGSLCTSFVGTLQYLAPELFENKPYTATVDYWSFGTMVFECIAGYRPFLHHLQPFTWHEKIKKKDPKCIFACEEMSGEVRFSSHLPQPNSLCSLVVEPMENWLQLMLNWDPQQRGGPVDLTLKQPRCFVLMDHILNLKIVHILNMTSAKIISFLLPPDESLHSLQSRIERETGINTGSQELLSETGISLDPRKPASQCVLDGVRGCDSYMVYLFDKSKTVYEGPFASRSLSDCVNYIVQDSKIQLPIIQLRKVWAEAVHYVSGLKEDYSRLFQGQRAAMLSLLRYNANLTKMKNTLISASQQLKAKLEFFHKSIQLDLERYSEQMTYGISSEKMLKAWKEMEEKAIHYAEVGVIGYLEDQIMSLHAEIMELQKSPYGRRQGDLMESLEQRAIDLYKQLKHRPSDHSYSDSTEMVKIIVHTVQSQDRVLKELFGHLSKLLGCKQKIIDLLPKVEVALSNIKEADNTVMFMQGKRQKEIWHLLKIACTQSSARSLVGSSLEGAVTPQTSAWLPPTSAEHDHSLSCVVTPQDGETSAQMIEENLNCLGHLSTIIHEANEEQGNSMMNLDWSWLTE

[7] = target: T2, Inhibitor of nuclear factor kappa-B kinase subunit alpha (Homo sapiens); details: at 1 µM
[8] = target: T3, Inhibitor of nuclear factor kappa-B kinase subunit beta (Homo sapiens) (UniProt O14920); details: at 0.1 µM
T3 sequence (whole entry): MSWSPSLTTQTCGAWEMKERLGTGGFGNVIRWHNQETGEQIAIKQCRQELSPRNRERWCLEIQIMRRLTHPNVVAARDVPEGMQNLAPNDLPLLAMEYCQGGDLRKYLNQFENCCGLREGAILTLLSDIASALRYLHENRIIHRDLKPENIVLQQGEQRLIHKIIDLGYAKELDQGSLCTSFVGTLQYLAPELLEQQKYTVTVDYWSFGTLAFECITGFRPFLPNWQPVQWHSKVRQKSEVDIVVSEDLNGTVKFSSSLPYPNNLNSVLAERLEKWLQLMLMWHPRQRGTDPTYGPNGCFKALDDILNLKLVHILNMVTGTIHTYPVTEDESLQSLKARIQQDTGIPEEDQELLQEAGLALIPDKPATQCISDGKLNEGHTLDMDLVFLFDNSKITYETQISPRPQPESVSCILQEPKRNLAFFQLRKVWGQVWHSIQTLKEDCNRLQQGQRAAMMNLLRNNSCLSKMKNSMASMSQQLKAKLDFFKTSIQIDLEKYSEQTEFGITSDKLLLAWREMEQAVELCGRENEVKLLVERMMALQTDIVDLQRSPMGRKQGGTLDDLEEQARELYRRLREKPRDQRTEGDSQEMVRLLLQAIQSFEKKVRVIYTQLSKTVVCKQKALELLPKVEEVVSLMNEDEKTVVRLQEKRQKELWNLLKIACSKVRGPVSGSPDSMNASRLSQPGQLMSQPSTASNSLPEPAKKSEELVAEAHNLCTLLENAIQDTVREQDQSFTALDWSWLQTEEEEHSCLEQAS

[9] = target: T3, Inhibitor of nuclear factor kappa-B kinase subunit beta (Homo sapiens); details: at 1 µM
[10] = target: T4, Inhibitor of nuclear factor kappa-B kinase subunit epsilon (Homo sapiens) (UniProt Q14164); details: at 0.1 µM
T4 sequence (whole entry): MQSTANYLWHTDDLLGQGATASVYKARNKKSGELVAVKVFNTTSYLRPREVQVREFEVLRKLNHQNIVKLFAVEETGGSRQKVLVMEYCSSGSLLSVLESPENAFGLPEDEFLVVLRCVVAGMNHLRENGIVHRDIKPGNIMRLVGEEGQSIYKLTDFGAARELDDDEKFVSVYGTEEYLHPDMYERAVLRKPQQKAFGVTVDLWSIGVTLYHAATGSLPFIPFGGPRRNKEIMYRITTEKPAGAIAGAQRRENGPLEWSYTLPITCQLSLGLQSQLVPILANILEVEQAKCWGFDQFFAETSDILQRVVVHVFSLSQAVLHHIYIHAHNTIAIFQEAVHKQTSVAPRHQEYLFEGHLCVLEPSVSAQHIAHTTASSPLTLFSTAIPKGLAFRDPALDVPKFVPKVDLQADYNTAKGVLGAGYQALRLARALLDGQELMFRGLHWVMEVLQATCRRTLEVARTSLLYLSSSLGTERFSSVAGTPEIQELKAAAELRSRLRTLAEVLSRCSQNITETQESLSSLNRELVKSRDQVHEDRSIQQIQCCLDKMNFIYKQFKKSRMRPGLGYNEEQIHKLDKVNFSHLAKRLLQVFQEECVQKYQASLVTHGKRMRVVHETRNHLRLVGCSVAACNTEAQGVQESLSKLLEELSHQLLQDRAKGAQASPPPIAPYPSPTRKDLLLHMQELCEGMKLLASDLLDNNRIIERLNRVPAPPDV

[11] = target: T4, Inhibitor of nuclear factor kappa-B kinase subunit epsilon (Homo sapiens); details: at 1 µM
[12] = target: T5, Serine/threonine-protein kinase Nek1 (Homo sapiens) (UniProt Q96PY6); details: at 0.1 µM
T5 sequence (whole entry): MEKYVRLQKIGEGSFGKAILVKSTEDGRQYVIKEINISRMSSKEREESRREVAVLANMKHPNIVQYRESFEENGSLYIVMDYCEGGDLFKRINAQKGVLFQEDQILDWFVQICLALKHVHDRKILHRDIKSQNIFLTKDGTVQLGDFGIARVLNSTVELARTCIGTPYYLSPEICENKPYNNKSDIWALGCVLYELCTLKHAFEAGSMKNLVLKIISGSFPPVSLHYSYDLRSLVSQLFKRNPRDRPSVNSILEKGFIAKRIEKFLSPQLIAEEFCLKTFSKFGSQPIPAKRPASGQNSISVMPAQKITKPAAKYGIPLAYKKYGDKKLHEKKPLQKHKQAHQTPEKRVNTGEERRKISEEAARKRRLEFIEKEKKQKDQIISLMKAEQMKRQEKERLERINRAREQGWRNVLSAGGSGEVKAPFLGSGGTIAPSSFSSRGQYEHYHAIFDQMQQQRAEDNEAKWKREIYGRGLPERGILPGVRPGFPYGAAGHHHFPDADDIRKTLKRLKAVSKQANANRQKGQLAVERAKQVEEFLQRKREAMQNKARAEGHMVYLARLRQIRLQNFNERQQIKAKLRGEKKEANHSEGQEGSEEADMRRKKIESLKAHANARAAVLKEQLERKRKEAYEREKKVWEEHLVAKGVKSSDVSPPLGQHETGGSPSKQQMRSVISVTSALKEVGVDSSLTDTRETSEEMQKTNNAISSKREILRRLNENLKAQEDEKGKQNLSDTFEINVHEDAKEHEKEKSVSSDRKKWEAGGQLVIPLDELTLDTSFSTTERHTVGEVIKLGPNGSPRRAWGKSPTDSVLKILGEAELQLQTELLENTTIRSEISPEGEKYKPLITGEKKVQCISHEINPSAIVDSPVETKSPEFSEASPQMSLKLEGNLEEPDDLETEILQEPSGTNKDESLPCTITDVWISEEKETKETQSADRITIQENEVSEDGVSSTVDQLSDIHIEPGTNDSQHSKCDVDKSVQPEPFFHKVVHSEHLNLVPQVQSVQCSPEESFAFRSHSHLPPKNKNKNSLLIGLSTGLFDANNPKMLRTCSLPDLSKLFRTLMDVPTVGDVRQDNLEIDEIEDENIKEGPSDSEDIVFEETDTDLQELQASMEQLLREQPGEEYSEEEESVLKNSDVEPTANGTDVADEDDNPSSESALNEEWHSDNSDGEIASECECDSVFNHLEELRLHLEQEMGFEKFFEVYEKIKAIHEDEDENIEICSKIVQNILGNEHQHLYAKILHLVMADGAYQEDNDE

[13] = target: T5, Serine/threonine-protein kinase Nek1 (Homo sapiens); details: at 1 µM
[14] = target: T6, Serine/threonine-protein kinase Nek2 (Homo sapiens) (UniProt P51955); details: at 0.1 µM
T6 sequence (whole entry): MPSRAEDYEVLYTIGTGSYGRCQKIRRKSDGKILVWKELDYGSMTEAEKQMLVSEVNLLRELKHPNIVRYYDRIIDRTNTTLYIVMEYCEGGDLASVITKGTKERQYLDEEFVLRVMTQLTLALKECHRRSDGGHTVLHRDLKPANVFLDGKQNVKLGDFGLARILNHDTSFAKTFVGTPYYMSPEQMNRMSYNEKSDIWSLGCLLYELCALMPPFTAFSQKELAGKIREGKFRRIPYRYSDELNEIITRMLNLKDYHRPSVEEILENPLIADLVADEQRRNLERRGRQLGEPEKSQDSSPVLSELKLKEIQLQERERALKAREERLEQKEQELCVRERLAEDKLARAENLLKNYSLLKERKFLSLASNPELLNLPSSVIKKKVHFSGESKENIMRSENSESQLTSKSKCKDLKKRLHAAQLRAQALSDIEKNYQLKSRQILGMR

[15] = target: T6, Serine/threonine-protein kinase Nek2 (Homo sapiens); details: at 1 µM
[16] = target: Serine/threonine-protein kinase Nek6 (Homo sapiens) (UniProt Q9HC98); details: at 0.1 µM
Chain of Serine/threonine-protein kinase Nek6 (Homo sapiens) (Q9HC98 whole entry): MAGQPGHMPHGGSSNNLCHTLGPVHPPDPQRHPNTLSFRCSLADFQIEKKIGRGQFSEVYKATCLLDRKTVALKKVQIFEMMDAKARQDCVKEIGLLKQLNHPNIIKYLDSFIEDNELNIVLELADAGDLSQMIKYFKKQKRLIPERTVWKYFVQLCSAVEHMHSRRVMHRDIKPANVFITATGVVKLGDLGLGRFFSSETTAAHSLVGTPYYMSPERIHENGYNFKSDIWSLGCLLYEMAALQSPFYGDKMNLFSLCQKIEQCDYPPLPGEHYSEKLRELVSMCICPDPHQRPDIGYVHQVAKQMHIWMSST

[17] = target: Serine/threonine-protein kinase Nek6 (Homo sapiens) (UniProt Q9HC98); details: at 1 µM
[18] = target: Serine/threonine-protein kinase Nek7 (Homo sapiens) (UniProt Q8TDX7); details: at 0.1 µM
Chain of Serine/threonine-protein kinase Nek7 (Homo sapiens) (Q8TDX7 whole entry, looked up): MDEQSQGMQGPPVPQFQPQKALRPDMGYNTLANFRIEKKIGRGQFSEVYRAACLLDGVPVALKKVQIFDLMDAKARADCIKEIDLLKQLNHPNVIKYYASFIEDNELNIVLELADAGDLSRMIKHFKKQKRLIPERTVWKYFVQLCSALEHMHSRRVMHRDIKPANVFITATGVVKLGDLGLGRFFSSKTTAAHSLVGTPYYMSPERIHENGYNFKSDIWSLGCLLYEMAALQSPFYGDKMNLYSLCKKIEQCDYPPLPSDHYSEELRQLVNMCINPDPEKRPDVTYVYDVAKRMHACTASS

[19] = target: Serine/threonine-protein kinase Nek7 (Homo sapiens) (UniProt Q8TDX7); details: at 1 µM
[20] = target: T7, Serine/threonine-protein kinase Nek9 (Homo sapiens) (UniProt Q8TD19); details: at 0.1 µM;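 further: reported value is the mean percent inhibition of NEK9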
T7 sequence (whole entry): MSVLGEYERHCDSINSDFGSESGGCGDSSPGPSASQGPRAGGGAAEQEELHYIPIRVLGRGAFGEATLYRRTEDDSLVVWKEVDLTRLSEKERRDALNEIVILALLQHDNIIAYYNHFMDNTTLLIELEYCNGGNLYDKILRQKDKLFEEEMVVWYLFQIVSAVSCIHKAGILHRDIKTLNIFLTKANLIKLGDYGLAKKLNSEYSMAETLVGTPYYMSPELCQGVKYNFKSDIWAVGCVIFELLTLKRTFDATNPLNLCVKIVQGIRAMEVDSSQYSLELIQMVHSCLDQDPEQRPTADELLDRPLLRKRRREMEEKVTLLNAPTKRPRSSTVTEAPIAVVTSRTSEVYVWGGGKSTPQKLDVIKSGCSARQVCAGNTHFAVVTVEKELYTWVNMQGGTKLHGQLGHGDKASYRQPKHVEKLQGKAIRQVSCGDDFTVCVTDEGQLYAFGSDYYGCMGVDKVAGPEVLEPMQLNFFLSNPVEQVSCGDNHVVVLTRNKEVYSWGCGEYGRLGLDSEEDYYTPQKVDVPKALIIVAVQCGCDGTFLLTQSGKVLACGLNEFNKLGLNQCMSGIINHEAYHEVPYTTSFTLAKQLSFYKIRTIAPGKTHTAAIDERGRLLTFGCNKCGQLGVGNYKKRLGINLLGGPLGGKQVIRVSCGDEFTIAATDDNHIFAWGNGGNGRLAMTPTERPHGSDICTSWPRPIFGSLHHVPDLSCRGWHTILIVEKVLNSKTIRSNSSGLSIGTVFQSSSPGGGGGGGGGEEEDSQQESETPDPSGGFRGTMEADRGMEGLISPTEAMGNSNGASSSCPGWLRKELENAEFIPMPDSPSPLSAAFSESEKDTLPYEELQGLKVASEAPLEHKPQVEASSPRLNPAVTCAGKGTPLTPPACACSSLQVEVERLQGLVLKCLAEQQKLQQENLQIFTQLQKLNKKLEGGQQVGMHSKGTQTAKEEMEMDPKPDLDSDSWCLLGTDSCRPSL

Chain of Sphingosine kinase 1 (Homo sapiens) (Q9NYA1 whole entry): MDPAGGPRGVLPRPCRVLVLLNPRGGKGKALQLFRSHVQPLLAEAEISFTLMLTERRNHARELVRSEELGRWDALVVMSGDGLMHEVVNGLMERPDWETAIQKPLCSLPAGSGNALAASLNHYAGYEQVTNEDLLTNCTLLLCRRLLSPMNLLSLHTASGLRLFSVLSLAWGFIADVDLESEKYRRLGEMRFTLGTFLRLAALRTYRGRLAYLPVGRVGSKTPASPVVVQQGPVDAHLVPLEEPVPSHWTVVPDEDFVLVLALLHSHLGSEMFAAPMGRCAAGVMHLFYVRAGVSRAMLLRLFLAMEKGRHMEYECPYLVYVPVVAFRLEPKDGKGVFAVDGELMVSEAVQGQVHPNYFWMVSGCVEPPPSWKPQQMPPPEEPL

Row | Structure (SMILES) | inhibition [1] [%] | inhibition [2] [%] | inhibition [3] [%] | inhibition [4] [%] | inhibition [5] [%] | inhibition [6] [%] | inhibition [7] [%] | inhibition [8] [%] | inhibition [9] [%] | inhibition [10] [%] | inhibition [11] [%] | inhibition [12] [%] | inhibition [13] [%] | inhibition [14] [%] | inhibition [15] [%] | inhibition [16] [%] | inhibition [17] [%] | inhibition [18] [%] | inhibition [19] [%] | inhibition [20] [%]
1 | Clc1ccc(CNc2nccc(-c3cnn4ncccc34)n2)cc1 | 0.04 | -0.11 | -0.22 | 2.95 | 17.9 | 1.91 | 7.65 | 1 | 0.32 | 0.31 | -0.99 | 0.32 | 19.8 | 0.93 | 0.52 | 3.94 | -1.91 | -2.2 | 0.48 | -0.09
2 | COc1ccc2ncn(-c3cc(O[C@H](C)c4ccccc4Cl)c(C(N)=O)s3)c2c1 | -2.39 | -0.22 | 0.79 | 5.1 | 3.41 | 7.01 | 6.42 | 6.12 | 4.8 | 5.23 | 4.23 | 4.81 | 24.8 | 5.9 | 10.3 | 0.15 | 0.34 | 3.12 | 6.32 | 31.8
